This is part of a sample that, as a whole, favours compounds with a hit. Of some 83,000 tested, about 20% had one in any assay.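 The test compound was applied at a single concentration to cells in 96-well plates for 48 hours, and percent growth was recorded.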 Unmarked numbers belong to inactive results. The source made the active and inactive calls.
What follows are compounds tested on MDA-MB-468 breast (assay: NCI-60 one-dose screen, 48 h (100 = growth as untreated, 0 = no growth, -100 = all killed)). Settings: 10 µM.
Method: Growth inhibition of the MDA-MB-468 human Breast tumor cell line is measured as a screen for anti-cancer activity. Cells are grown in 96 well plates and exposed to the test compound for 48 hours. Compounds are tested at a single concentration, which is 10^-5 M for most compounds. The reported endpoint is percent growth (GI% or GIPRCNT), where numbers from 0 - 100% represent growth inhibition, and numbers from -100% - 0 represent cell death. For example, a value of 40 represents 60% growth inhibition. A value of 0 means no net growth occurred over the course of the experiment. A value of -40 indicates 40% of cells at the beginning of the experiment died by the end of the experiment. A value of -100 means all cells are dead at the end of the experiment.
NCI-60 Human Tumor Cell Lines Screen was performed using the standard one-dose NCI protocol, which is described in more detail at https://dtp.cancer.gov/discovery_development/nci-60/default.htm.
Compounds with GIPRCNT values below 10 were considered active. Activity score was based on GIPRCNT using the following formula: […]
Score is 0 for GIPRCNT values of 100 or above, 50 for GIPRCNT values of 0, and 100 for GIPRCNT values of -100.

Q: How did the growth turn out when `COc1ccc(NC(=O)Cn2c(/C=C/c3ccc(N(C)C)cc3)nc3ccccc3c2=O)cc1` was run?
A: Its growth is -25.4% (active).

Q: How did the growth turn out when `O=C(c1ccc(O)cc1)C1[C@H](c2ccccc2Br)[C@@H](c2ccccc2)NC12C(=O)Nc1ccc(Br)cc12` (stereo not given in full) was run?
A: Its growth is -25.6% (active).

Q: For `COc1ccc(CN2[C@H](C(=O)NCc3ccc(C(=O)NO)cc3)Cc3c([nH]c4ccccc34)[C@H]2C2CC2)cc1`, which growth is on record?
A: Its growth is 3.8% (active).

Q: Which growth does the source give for `CC(=O)Nc1ccc(-c2cn(-c3cccc(C(=O)Nc4ccc(Cl)c(C(F)(F)F)c4)c3)nn2)cn1` here?
A: The growth was -68.5% (active).

Q: Which growth does the source give for `Cc1ccc(-c2ccc(SCC(=O)Nc3ccc(S(N)(=O)=O)cc3Br)nn2)cc1` here?
A: Its growth is -21.3% (active).

Q: With `C[C@H]1[C@H](C)CC[C@]2(COC(=O)CCC(=O)NCC#CCN3CCNCC3)CC[C@]3(C)C(=CC[C@@H]4[C@@]5(C)CCCNC(C)(C)[C@@H]5CC[C@]43C)[C@H]12` as the compound, how does the growth read?
A: The growth was 17.9%.

Q: `Nc1nc(Nc2ccc(Cl)cc2)n(Cc2cccc(Br)c2)n1` was tested. Which growth did it give?
A: Its growth is -46.5% (active).

Q: For `CN1C(=O)/C(=C/c2nccs2)SC1=S`, which growth is on record?
A: The growth was 65.3%.

Q: For `CCCCCCCCCCCCCCCCCCCC(=O)NCCc1c[nH]c2ccc(OC(=O)NOCCOCCOCCOCCOCCOCCOCCOCCOCCOCCOCCOCCOCCOCCOCCOCCOCCOCCOCCOCCOCCOCCOC)cc12`, which growth is on record?
A: The growth was -14.7% (active).

Q: `Cc1ccc(C(=O)Nc2ccc(-n3c(C)nc4c(cnn4-c4ccccc4)c3=O)cc2)cc1` was tested. Which growth did it give?
A: The growth was 21.1%.

Q: `CC1=C2C(=C[C@@](C)(COCOCCCl)[C@@H]2O)C(=O)[C@](C)(O)C12CC2` was tested. Which growth did it give?
A: Its growth is -89.9% (active).

Q: For `Cc1cc(C)nc(NS(=O)(=O)c2ccc(N/C(N)=N/c3nccc(-c4cccs4)n3)cc2)n1`, which growth is on record?
A: Its growth is 106%.

Q: For `COc1ccc(CCN2C(=O)/C(=C/c3csc(C#N)n3)SC2=S)cc1OC`, which growth is on record?
A: Its growth is -80.6% (active).

Q: For `O=C(Nc1nc2ccc([N+](=O)[O-])cc2s1)Nc1cc(Cl)ccc1I`, which growth is on record?
A: Its growth is -43.5% (active).

Q: For `O=c1[nH]c2ccc(Cl)cc2cc1CSc1ccc(Nc2nccc(-c3ccc4ccccc4c3)n2)cc1`, which growth is on record?
A: Its growth is 15.2%.

Q: With `N#Cc1c(NC(=O)c2ccc(C(F)(F)F)cc2)sc2c1CCC(O)=C2` as the compound, how does the growth read?
A: Its growth is -31.9% (active).

Q: `O=C(CNc1nc(-c2ccccc2)cs1)Nc1ccccc1` was tested. Which growth did it give?
A: Its growth is -78% (active).

Q: How did the growth turn out when `COC[C@@H](CC(C)C)N=C1NC(=O)/C(=C/c2ccc3ncoc3c2)N1` was run?
A: Its growth is -31.1% (active).

Q: With `O=C(/C=C/Nc1ccc(F)cc1F)c1ccc2c(c1)Nc1ccccc1S2` as the compound, how does the growth read?
A: The growth was 41.9%.

Q: For `COc1ccc2[nH]cc(/C=N/Nc3cccc(Cl)n3)c2c1`, which growth is on record?
A: The growth was -13.2% (active).

Q: How did the growth turn out when `O=C1CCC(N2Cc3cc(NC(=O)COc4ccccc4)ccc3C2=O)C(=O)N1` (stereo not given) was run?
A: Its growth is -25.1% (active).

Q: With `CC[C@@]1(O)C(=O)OCc2c1cc1n(c2=O)Cc2c-1nc1cc(F)c(C)c3c1c2[C@@H](N)CC3` as the compound, how does the growth read?
A: The growth was -77.2% (active).

Q: With `Cc1ccc(-c2nc3ccc(C(=O)N=Nc4c(O)[nH]c5ccc(Br)cc45)cc3[nH]2)cc1` as the compound, how does the growth read?
A: Its growth is 62.5%.

Q: Which growth does the source give for `COc1ccc2[nH]c(O)c(N=NC(=O)c3cc(-c4ccc(C)cc4)nc4ccccc34)c2c1` here?
A: The growth was 76.2%.

Q: With `CC(=O)C1=C(C)NC(SCC(=O)Nc2ccc(S(=O)(=O)Nc3cc(C)on3)cc2)=NC1c1ccccc1` (stereo not given) as the compound, how does the growth read?
A: Its growth is 111%.

Q: How did the growth turn out when `CC1=C(C(=O)OC(C)C)C(c2ccc(O)cc2)NC(=S)N1` (stereo not given) was run?
A: The growth was 99%.

Q: Which growth does the source give for `CN(C)c1cccc2c(S(=O)(=O)Nc3cccc(-c4csc(NC(=O)CCCCCN5CCN(c6cc7c(cc6F)C(=O)N(C6CCC(=O)NC6=O)C7=O)CC5)n4)c3)cccc12` (stereo not given) here?
A: Its growth is 59.7%.

Q: For `O=C(CSc1nnc(-c2ccc3nc(-c4ccc(Cl)cc4)[nH]c3c2)o1)Nc1ccc(Cl)cc1`, which growth is on record?
A: The growth was -48.4% (active).

Q: `NS(=O)(=O)c1ccc(N=Nc2c(O)n(CC(=O)Nc3ccccc3Br)c3ccccc23)cc1` was tested. Which growth did it give?
A: Its growth is 35.8%.

Q: How did the growth turn out when `Cn1cc(-c2cc(N)n3nc(-c4c[nH]c5ccc(Br)cc45)cc3n2)c2cc(Br)cnc21` was run?
A: The growth was -98.3% (active).

Q: With `Cc1ccc(F)cc1N/C=c1\s/c(=C(\C#N)C(=O)Nc2ccccc2)n(-c2ccccc2)c1=O` as the compound, how does the growth read?
A: Its growth is 53%.

Q: How did the growth turn out when `CCN1CCN(Cc2ccc(NC(=O)c3cccc(-n4cc(-c5ccc(NC(C)=O)nc5)nn4)c3)cc2C(F)(F)F)CC1` was run?
A: Its growth is 74%.

Q: With `O=C(c1ccc(Cl)cc1)C1[C@H](c2ccc(Br)cc2)[C@@H](c2ccccc2)NC12C(=O)Nc1ccc(Cl)cc12` (stereo not given in full) as the compound, how does the growth read?
A: The growth was -90% (active).

Q: With `COc1ccc(-c2nc(S(=O)(=O)c3ccc(C)cc3)c(S(C)(=O)=O)o2)cc1` as the compound, how does the growth read?
A: Its growth is -92.9% (active).

Q: How did the growth turn out when `CC1=C(c2cc(-c3ccc(Cl)cc3)c(C#N)c(N)n2)C(c2ccccc2)NC(=S)N1` (stereo not given) was run?
A: Its growth is 35%.

Q: Which growth does the source give for `CN1CCN(c2ccc(Nc3nc(NCCCNC(=O)c4ccccc4)c4sccc4n3)cc2)CC1` here?
A: The growth was 68.4%.

Q: `Cc1nc2c(cnn2-c2ccccc2)c(=O)n1-c1ccc(NC(=O)c2ccc(F)cc2)cc1` was tested. Which growth did it give?
A: Its growth is 14.5%.

Q: Which growth does the source give for `COc1ccc2cc([C@H](C)C(=O)NCc3ccccc3)ccc2c1` here?
A: The growth was -20.3% (active).

Q: With `CN1CCN(c2ccc(Nc3nc(N4CCN(S(=O)(=O)c5ccc(F)cc5)CC4)c4sccc4n3)cc2)CC1` as the compound, how does the growth read?
A: Its growth is -96.7% (active).

Q: With `Cc1cc(C)cc(Oc2cccc(-c3c(C)nnn3C3CCN(CCN(C)C)CC3)n2)c1` as the compound, how does the growth read?
A: Its growth is -20.2% (active).

From PubChem BioAssay (NCI)
